We go through five compounds from PubChem BioAssay.

Results filed as inconclusive are left out. The source made the active and inactive calls.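 How the source made its calls, unless noted: active means viability loss from added drug above about 55%, and viability with drug at most 40%, in both replicates (limit read from the data, passing the limit was not always enough); inconclusive means both conditions met in only one replicate; inactive means neither replicate meets both conditions.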

Experiment [1] is described as follows: reducers of endogenous Her2 protein level, primary screen, SKBR3 breast tumor cells, AlphaScreen, ATP viability (AID 461;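 active means Her2 level under about 52% in both replicate screens, with viability over 70% of control, limit read from the data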;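 on Her2 level: lower value means less Her2 protein in the cells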;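 on viability: percent of carrier control wells set as 100% viability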). The settings on record: 18-24 h, measured here: SKBR3 viability, ATP luminescence, at 10 µM.
Experiment [2] deals with Receptor tyrosine-protein kinase erbB-2 (Homo sapiens) (UniProt P04626). Described as above. The settings on record: 18-24 h, at 10 µM, stronger effect = lower value.
The nature of experiment [3]: SK-BR-3 cell growth inhibitors, pilot screen, 24 h, human (AID 572;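 active means viability at or below 10% of carrier control in both of two separate runs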;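 further: compound exposure lasted between 18 and 24 h rather than exactly 24 h; 100% = carrier-treated control wells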). The settings on record: SK-BR-3 viability, CellTiter-Glo luminescence, at 10 µM, stronger effect = lower value.
The nature of experiment [4]: HUVEC growth inhibition – cell-based, human, primary screen (AID 575;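 active means viability at or below 30% in both replicate assays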;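 further: 100% = median of untreated cell wells with 0.1% DMSO on each plate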). The settings on record: HUVEC proliferation, CellTiter-Glo luminescence, 72 h; at 10 µM; stronger effect = lower value.
Experiment [5] is described as follows: growth inhibitors of H69AR lung tumor, primary screen, human, duplicate replicates (AID 580;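 active means viability at or under a set limit in both replicates, limit being median viability minus 3 SD, cut at about 48% in these data, passing the limit was not always enough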;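 further: 100% = mean luminescence of untreated wells and 0% = no signal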). The settings on record: H69AR lung tumor cells viability, ATP luminescence, 72 h; at 10 µM; stronger effect = lower value.
Experiment [6] can be described thus: reversal of MRP1-mediated doxorubicin resistance, pilot screen, H69AR cells, doxorubicin co-treatment (AID 601). The settings on record: CellTiter-Glo, 72 h, at 10 µM; for differential viability (reversal): stronger effect = higher value.
The nature of experiment [7]: 384-well plate pilot, post-Golgi transport modulator project, inhibition of yeast transport mutant growth (AID 636; in the data active means inhibition above about 31%). The settings on record: absorbance 615 nm, about 18 h, stronger effect = higher value.
Experiment [8] is described as follows: growth suppression of yeast trafficking mutant, preliminary HTS, modulators of trafficking downstream of Golgi apparatus project, 1536-format plate, OD 615 nm (AID 637; in the data active means inhibition above about 30%). The settings on record: yeast transport mutant growth, absorbance 615 nm, 18 h; stronger effect = higher value.
The nature of experiment [9]: OD615 S. cerevisiae growth inhibition, permissive medium, pilot counter-assay, permissive growth control for S. cerevisiae lifespan shortening project (AID 705;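 active means growth inhibition above 25% in both replicates, a cutoff set 3 SD above the mean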). As to conditions: OD615, 24 h, at 10 µM, stronger effect = higher value.
Experiment [10] is described as follows: Restrictive medium S. cerevisiae growth inhibition, OD615, pilot screen of yeast lifespan reduction project, restrictive growth control (AID 706;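 active means growth inhibition above a set limit, 3 SD over mean compound inhibition, in both replicates, cut at about 43% in these data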;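 further: modified DeaD lifespan yeast strain shifted to restrictive glucose medium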). The settings on record: OD615, 48 h, at 10 µM, stronger effect = higher value.
Experiment [11] in a line: viability gain of MRP-1-high H69AR cells under doxorubicin, pilot screen, MRP-1 activator project, CellTiter-Glo, duplicate (AID 807;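 active means viability increase at or above a cutoff of the median across tested compounds plus 3 SD, cut at about 8.5% in these data, passing the limit was not always enough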;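 further: compound pretreatment 18-22 h then 72 h combined with doxorubicin; 0% = doxorubicin alone and 100% = vehicle without doxorubicin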). As to conditions: H69AR viability with doxorubicin, CellTiter-Glo luminescence; at 10 µM; stronger effect = higher value.
A short description of experiment [12]: growth suppression of beta-catenin knockout HCT116, pilot screen, human colon tumor cells (AID 823;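 active means cell viability at or below a set limit in both duplicate runs, the limit being the all-compound median minus 4 SD, cut at about 23% in these data, passing the limit was not always enough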;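 further: 0% = wells killed by 20 µM Hyamine and 100% = untreated DMSO cell wells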). As to conditions: CellTiter-Glo, 60 h, at 10 µM, stronger effect = lower value.
The nature of experiment [13]: growth suppression of PTEN-deleted HCT116, pilot screen, cell-based, HCT116 clonal line, CellTiter-Glo (AID 824;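 active means viability at or below 27.92% in each of two runs, the all-compound median minus 4 SD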;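 further: 0% = 20 µM Hyamine control and 100% = vehicle cell control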). The settings on record: 60 h, at 10 µM, stronger effect = lower value.
Experiment [14] in a line: inhibitors of the yeast RAM network, pilot screen, dse1pr::URA3 reporter, 5-FOA selection (AID 869;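 active means inhibition over a set limit, the all-compound mean plus 3 SD, in both replicate runs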;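 further: 0% = DMSO wells with no growth and 100% = 10 µM 1-NA-PP1 with full growth; RAM network block rescues cells from 5-FOA so hits raise OD615 growth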). The settings on record: S. cerevisiae dse1pr::URA3 5-FOA growth, OD615, 2 d; at 10 µM; stronger effect = higher value; strain carries analog-sensitive mutant Cbk1 kinase.
Experiment [15] in a line: RAM signaling pathway blockade in yeast – S. cerevisiae, Pdr1DBD-CYC8 efflux-inhibited sensitized strain, primary screen (AID 1298;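 active means RAM network inhibition above 8.4% in each of two replicates, 3 SD over the compound average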;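 further: 0% = DMSO untreated cells without growth and 100% = 10 µM 1-NA-PP1 full growth; higher means more yeast growth rescued from 5-FOA killing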). The settings on record: S. cerevisiae cbk1-as DSE1-URA3 strain, 5-FOA growth OD615, 2 d; at 50 µM; stronger effect = higher value.
Where [16] appears, read: H69AR cells + 2 uM doxorubicin, measured here: viability with 2 uM doxorubicin, stronger effect = lower value.
The mark [17] stands for this setting: H69AR cells, compound alone cytotoxicity.

Receptor tyrosine-protein kinase erbB-2 (Homo sapiens), sequence (P04626 whole entry, looked up): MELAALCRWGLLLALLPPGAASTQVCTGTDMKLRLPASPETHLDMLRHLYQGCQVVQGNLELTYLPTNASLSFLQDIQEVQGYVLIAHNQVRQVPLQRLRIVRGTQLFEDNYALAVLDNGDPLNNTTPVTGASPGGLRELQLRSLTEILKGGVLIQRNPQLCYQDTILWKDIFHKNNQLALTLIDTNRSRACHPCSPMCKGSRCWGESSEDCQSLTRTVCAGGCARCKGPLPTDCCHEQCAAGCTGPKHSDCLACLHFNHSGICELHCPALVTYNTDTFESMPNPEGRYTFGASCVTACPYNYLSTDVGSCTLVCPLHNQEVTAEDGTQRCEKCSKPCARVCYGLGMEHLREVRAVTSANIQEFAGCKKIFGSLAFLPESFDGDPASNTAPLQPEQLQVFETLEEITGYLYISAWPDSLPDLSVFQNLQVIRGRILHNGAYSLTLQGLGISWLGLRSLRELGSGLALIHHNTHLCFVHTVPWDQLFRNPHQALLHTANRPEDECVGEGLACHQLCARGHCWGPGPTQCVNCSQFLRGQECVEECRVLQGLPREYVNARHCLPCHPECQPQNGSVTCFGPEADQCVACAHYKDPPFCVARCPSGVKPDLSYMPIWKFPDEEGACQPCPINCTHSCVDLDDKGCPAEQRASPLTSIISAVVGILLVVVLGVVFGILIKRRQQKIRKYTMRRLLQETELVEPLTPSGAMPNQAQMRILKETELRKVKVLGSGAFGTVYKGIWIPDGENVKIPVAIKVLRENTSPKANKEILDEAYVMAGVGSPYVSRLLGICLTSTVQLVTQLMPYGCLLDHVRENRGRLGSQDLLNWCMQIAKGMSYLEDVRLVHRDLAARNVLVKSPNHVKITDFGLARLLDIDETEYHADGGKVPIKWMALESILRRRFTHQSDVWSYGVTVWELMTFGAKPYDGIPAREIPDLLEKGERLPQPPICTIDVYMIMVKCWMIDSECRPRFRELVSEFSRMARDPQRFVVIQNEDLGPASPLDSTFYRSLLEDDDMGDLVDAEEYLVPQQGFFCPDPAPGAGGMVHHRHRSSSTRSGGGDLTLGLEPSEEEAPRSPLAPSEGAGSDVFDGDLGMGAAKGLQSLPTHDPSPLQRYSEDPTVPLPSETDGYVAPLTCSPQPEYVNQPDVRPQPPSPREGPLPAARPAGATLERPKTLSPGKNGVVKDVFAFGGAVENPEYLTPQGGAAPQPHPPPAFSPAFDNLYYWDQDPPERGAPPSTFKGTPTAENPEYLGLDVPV

`CCOC(=O)C1CCN(C(=O)CN(c2ccc(Cl)c(C(F)(F)F)c2)S(C)(=O)=O)CC1`: the viability was 112% in experiment [1]; 112% (inactive) in experiment [3]; 107% (inactive) in experiment [4]; 92.1% (inactive) in experiment [5]; 102% in experiment [6] (setting [16]); 92.1% in experiment [6] (setting [17]). In addition, the figures for the viability in [12] and in experiment [13] were 88.1% (inactive) and 84.7% (inactive), respectively. Further, the Her2 level in [2] is 100% (inactive). The differential viability (reversal) in experiment [6] (H69AR cells + 2 uM doxorubicin) was -9.81% (inactive). The inhibition in experiment [7] is -0.65% (inactive); in experiment [8], -2.5% (inactive); in experiment [14], -0.1% (inactive). The figures for the growth inhibition in experiment [9] and in experiment [10] were -11.9% (inactive) and -8.95% (inactive), respectively. Further, the viability increase in experiment [11] is -3.24% (inactive). In experiment [15], the RAM network inhibition was 0.63% (inactive).
As to `O=C(NCc1ccco1)C1CCN(c2ccc(N3CCOCC3)nn2)CC1`, the viability was 86.5% in experiment [1]; 86.5% (inactive) in experiment [3]; 91.4% (inactive) in experiment [4]; 83.6% (inactive) in [5]; 80.6% in [6] (setting [16]); 83.6% in experiment [6] (setting [17]). For the same compound, the viability in experiment [12] is 95.2% (inactive); in experiment [13], 97.3% (inactive). In addition, the Her2 level in [2] was 120% (inactive). In experiment [6] (H69AR cells + 2 uM doxorubicin), the differential viability (reversal) is 2.94% (inactive). Moreover, the inhibition is -0.53% (inactive) in experiment [7], -0.83% (inactive) in experiment [8] and 0.935% (inactive) in experiment [14]. Moreover, the growth inhibition in experiment [9] is 0.41% (inactive); in experiment [10] it was 5.46% (inactive). Also, in experiment [11], the viability increase is -3.71% (inactive). Further, the RAM network inhibition in experiment [15] is 4.7% (inactive).
As for `COc1ccc(NC(=O)NCCN2C(=O)C3C4C=CC(C4)C3C2=O)cc1` (stereo not given), the viability was 96% in experiment [1]; 96% (inactive) in [3]; 100% (inactive) in experiment [4]; 101% (inactive) in experiment [5]; 97.5% in experiment [6] (setting [16]); 101% in [6] (setting [17]). The viability in [12] was 99.1% (inactive); in [13] it was 94.5% (inactive). Also, the Her2 level in experiment [2] was 91% (inactive). Besides, the differential viability (reversal) in experiment [6] (H69AR cells + 2 uM doxorubicin) is 3.28% (inactive). In addition, the inhibition is -1.33% (inactive) in experiment [7], 0.33% (inactive) in experiment [8] and 1.5% (inactive) in [14]. Moreover, the values for the growth inhibition in [9] and in experiment [10] were -5.58% (inactive) and 10.4% (inactive), respectively. In addition, the viability increase in experiment [11] was -0.53% (inactive). In addition, the RAM network inhibition in experiment [15] is -1.15% (inactive).
As to `COc1ccccc1NCN1C(=O)CCC1=O`, the viability is 102% in experiment [1]; 102% (inactive) in experiment [3]; 104% (inactive) in [4]; 82.4% (inactive) in [5]; 103% in experiment [6] (setting [16]); 82.4% in [6] (setting [17]). The viability was 102% (inactive) in [12] and 95.5% (inactive) in [13]. Further, the Her2 level in [2] is 98% (inactive). The differential viability (reversal) in experiment [6] (H69AR cells + 2 uM doxorubicin) is -20.8% (inactive). Moreover, the results for the inhibition in [7], in [8] and in [14] were -7.47% (inactive), 2% (inactive) and 1.98% (inactive), respectively. For the same compound, the growth inhibition in [9] was -9.71% (inactive); in experiment [10] it was 1.64% (inactive). The viability increase in experiment [11] was -0.43% (inactive). Besides, the RAM network inhibition in [15] was 3.27% (inactive).
In the case of `CCC(C)NC(=O)CS(=O)(=O)Cc1nc(-c2cccc(OC)c2)oc1C` (stereo not given), the viability in [1] is 80.5%; in [3], 80.5% (inactive); in [4], 97.6% (inactive); in experiment [5] it was 91.4% (inactive); in [6] (setting [16]), 100%; in experiment [6] (setting [17]), 91.4%. Moreover, the viability in experiment [12] is 91.9% (inactive); in experiment [13], 93.5% (inactive). The Her2 level in experiment [2] is 98% (inactive). For the same compound, the differential viability (reversal) in experiment [6] (H69AR cells + 2 uM doxorubicin) is -8.61% (inactive). For the same compound, the values for the inhibition in experiment [7], in experiment [8] and in experiment [14] were -2% (inactive), -0.66% (inactive) and 0.02% (inactive), respectively. Besides, the growth inhibition in experiment [9] is 3.02% (inactive); in experiment [10] it was 9.5% (inactive). The viability increase in [11] is 0.02% (inactive). The RAM network inhibition in experiment [15] is 3.92% (inactive).
